Some of the results follow. Results filed as inconclusive are left out. Activity calls are given as the source filed them.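 How the source made its calls: active means dose curves showing G6PC suppression whose half-maximal dose is at most twice the top valid dose; inconclusive means flat curves with moderate negative activity, or unreliable fits; inactive means the rest.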

The assay can be described thus: hepatocyte G6PC expression decrease – cell-based, hepatocytes, RT-qPCR, cherry-picked samples, PGC-1a acetylation activator project, dose response (AID 743463).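 Further: G6PC expression relative to GAPDH housekeeping gene as delta delta Ct.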 The following applies: primary mouse hepatocytes, G6PC mRNA qPCR, forskolin; series mostly up to 26 µM. In general terms: Quantitative PCR measures a nucleic acid by following its amplification.
With `CCOc1ccccc1CN1CCN(C2CCC2)CC1CCO` (stereo not given), the compound was classed as inactive.

For the compound `CCOC(=O)c1c(-c2ccc(C)cc2C)csc1NC(=O)CSc1nnnn1C`, the outcome was inactive.

For the compound `Cc1ccc(S(=O)(=O)Nc2ccc3c(c2)C(=O)N([C@@H](C)CO)C[C@@H](C)[C@H](CN(C)C(=O)Nc2cccc4ccccc24)OCCCC[C@H](C)O3)cc1`, the compound was classed as inactive.

As to `O=C(NCc1ccccc1)C(c1ccccc1)N(C(=O)c1csnn1)c1ccc(F)cc1` (stereo not given), the result was inactive.

As to `COc1ccc(-n2nnnc2CNC(=O)c2ccc3ccccc3c2)cc1`, the result was inactive.

For `CCCCC(=O)Nc1ccc(C(=O)NCCCn2ccnc2)cc1`, the compound was called inactive.

With `COc1ccc(Nc2nnc(C)c3ccccc23)cc1`, the compound was classed as inactive.

In the case of `Cc1cc(C(=O)NNS(=O)(=O)c2ccccc2C(F)(F)F)nn1C(C)(C)C`, the compound was called inactive.

Consider `O=C(NCCC1CCCCN1S(=O)(=O)c1cccs1)C(=O)Nc1ccc(F)cc1F` (stereo not given), for which the compound was classed as inactive.

For `CCC(C)(C)n1nnnc1C(c1ccccc1OC)N1CCSCC1` (stereo not given), the call was inactive.

For the compound `Cc1cc(C)c2c(-n3cccc3)c(C(=O)NNS(=O)(=O)c3ccc(F)cc3)sc2n1`, the compound was classed as inactive.

Take `CC(C)CCNc1nc(N2CCCC2)c2c(c1C#N)CCN(C)C2`: the compound was called inactive.

With `O=S(=O)(NCc1ccccc1Br)c1ccccc1Br`, the outcome was inactive.

As for `Cc1ccc(OCC(=O)NCCCNC(=O)c2cccnc2)cc1C`, the result was inactive.

For `CCOC(=O)c1c(NC(=O)CSc2cn(CC)c3ccccc23)sc2c1CCC2`, the compound was called inactive.

Values taken from PubChem BioAssay AID743463 (Broad Institute, 2014).
